About 79,000 compounds went through this panel and 15% of them were active in at least one assay; those are over-represented in the sample as a whole. Active and inactive are the calls of the source. No stated cut-off is given here; in the data, active means growth inhibition above about 70%; inactive means the rest.
Experiments:
[1] = NCI Yeast Anticancer Drug Screen. Data for the rad50 strain (AID 155);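 further: 0% = growth of vehicle-only cultures of the same strain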; settings: S. cerevisiae rad50 strain growth inhibition, hits give high values
Procedure, shortened: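 Relative growth inhibition (compound vs vehicle) was measured in yeast with a defined repair-gene alteration.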

[2] = NCI Yeast Anticancer Drug Screen. Data for the mec2-1 strain (AID 157); settings: S. cerevisiae mec2-1 strain, hits give high values
Procedure, shortened: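 Mutant yeast (mec2-1) grown with compound; growth inhibition relative to vehicle control reported.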

[3] = NCI Yeast Anticancer Drug Screen. Data for the sgs1 mgt1 strain (AID 161);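 further: 0% = growth of cultures given vehicle only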; settings: S. cerevisiae sgs1 mgt1 strain, hits give high values
Procedure, shortened: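 Growth of a repair-deficient yeast mutant was monitored after compound treatment and expressed as inhibition relative to vehicle-treated cultures.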

[4] = NCI Yeast Anticancer Drug Screen. Data for the cln2 rad14 strain (AID 165);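 further: 0% = growth equal to vehicle treated cultures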; settings: S. cerevisiae cln2 rad14 strain, hits give high values
Procedure, shortened: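 Readout is yeast growth inhibition versus vehicle-treated controls, using a strain with cln2 and rad14 alterations exposed to compound.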

[5] = NCI Yeast Anticancer Drug Screen. Data for the bub3 strain (AID 167); settings: S. cerevisiae bub3 mutant strain, hits give high values
Procedure, shortened: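 Screening used yeast with an engineered genetic alteration affecting cell cycle control. Compound-exposed cultures were compared with vehicle cultures, and reduced growth was taken as inhibition.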

[6] = NCI Yeast Anticancer Drug Screen. Data for the mlh1 rad18 strain (AID 175); settings: S. cerevisiae mlh1 rad18 strain growth inhibition, hits give high values
Procedure, shortened: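 Genetically defined yeast (DNA repair-deficient) exposed to compounds; growth inhibition determined relative to vehicle.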

[7] = at 5.0 µM (retest, dose inferred, filed as 0.5)
[8] = at 50.0 µM (retest, dose inferred, filed as 5.0)

Measured: growth inhibition

CN=C(N)NN=C(c1ccc(Cl)cc1)c1ccc(Cl)cc1
inactive: [1]; [7] 32% | [2]; [7] 30% | [3]; [7] 51% | [4]; [7] 48% | [5]; [7] 52% | [6]; [7] 25%
active: [1]; [8] 99% | [1]; at 50.0 µM 87.8% | [2]; [8] 99% | [2]; at 50.0 µM 91.2% | [3]; [8] 99% | [3]; at 50.0 µM 87.5% | [4]; [8] 98% | [4]; at 50.0 µM 85% | [5]; [8] 99% | [5]; at 50.0 µM 83.2% | [6]; [8] 98% | [6]; at 50.0 µM 92.4%

CCCCCCCCCCC(=O)CC(=O)c1c(O)cccc1O
inactive: [1]; [7] -14% | [1]; [8] -1% | [1]; at 50.0 µM 1.9% | [2]; [7] -11% | [2]; [8] 5% | [2]; at 50.0 µM -0.35% | [3]; [7] 10% | [3]; [8] 5% | [3]; at 50.0 µM 2.4% | [4]; [7] 0% | [4]; [8] 12% | [4]; at 50.0 µM -37.5% | [5]; [7] 12% | [5]; [8] 17% | [5]; at 50.0 µM -1.95% | [6]; [7] -16% | [6]; [8] 16% | [6]; at 50.0 µM 1.5%

c1ccc2nc3[nH]c4ccccc4c3cc2c1
active: [1]; [8] 87% | [1]; at 50.0 µM 85.2%
inactive: [1]; [7] 24% | [2]; [7] 18% | [2]; [8] 52% | [2]; at 50.0 µM 53.6% | [3]; [7] 14% | [3]; [8] 40% | [3]; at 50.0 µM 50.8% | [4]; [7] 22% | [4]; [8] 39% | [4]; at 50.0 µM 44.8% | [5]; [7] 18% | [5]; [8] 46% | [5]; at 50.0 µM 50.6% | [6]; [7] 18% | [6]; [8] 45% | [6]; at 50.0 µM 69.2%

CN(C)c1ccc(N=Nc2ccc3c4c(cccc24)-c2ccccc2-3)cc1
inactive: [1]; [7] 26% | [2]; [7] -4% | [3]; [7] 3% | [4]; [7] -1% | [5]; [7] 0% | [6]; [7] -1%
active: [1]; [8] 94% | [1]; at 50.0 µM 96.5% | [2]; [8] 96% | [2]; at 50.0 µM 97.5% | [3]; [8] 96% | [3]; at 50.0 µM 97.4% | [4]; [8] 97% | [4]; at 50.0 µM 95.8% | [5]; [8] 95% | [5]; at 50.0 µM 97% | [6]; [8] 95% | [6]; at 50.0 µM 97%

Cc1cccc(Cl)c1NC(=S)Nc1cccc(C(F)(F)F)c1
inactive: [1]; [7] -4% | [1]; [8] 2% | [2]; [7] 2% | [2]; [8] 8% | [3]; [7] 10% | [3]; [8] 1% | [4]; [7] 24% | [4]; [8] 23% | [5]; [7] 20% | [5]; [8] 9% | [6]; [7] -21% | [6]; [8] 17%
active: [1]; at 50.0 µM 88.8% | [2]; at 50.0 µM 89.4% | [3]; at 50.0 µM 92.3% | [4]; at 50.0 µM 88.3% | [5]; at 50.0 µM 89.6% | [6]; at 50.0 µM 86.2%

Oc1cccc(NCSc2ccc(Cl)cc2)c1
inactive: [1]; [7] -4% | [2]; [7] -3% | [3]; [7] -9% | [4]; [7] -5% | [5]; [7] -3% | [6]; [7] -1%
active: [1]; [8] 95% | [1]; at 50.0 µM 93.3% | [2]; [8] 95% | [2]; at 50.0 µM 95.2% | [3]; [8] 95% | [3]; at 50.0 µM 96.2% | [4]; [8] 91% | [4]; at 50.0 µM 92.5% | [5]; [8] 93% | [5]; at 50.0 µM 94.1% | [6]; [8] 91% | [6]; at 50.0 µM 94%

CCCCCCCCCCCCCCCCP(=O)([O-])OCC[N+](C)(C)C
active: [1]; [8] 99% | [1]; at 50.0 µM 80.8% | [2]; [8] 99% | [2]; at 50.0 µM 87.3% | [3]; [8] 99% | [3]; at 50.0 µM 89.2% | [4]; [8] 99% | [4]; at 50.0 µM 89.5% | [5]; [8] 98% | [5]; at 50.0 µM 88.5% | [6]; [8] 98% | [6]; at 50.0 µM 91.5%
inactive: [1]; [7] -34% | [2]; [7] -32% | [3]; [7] 0% | [4]; [7] -27% | [5]; [7] -32% | [6]; [7] -26%

CNc1ccc(N=O)cc1
active: [1]; [8] 90% | [1]; at 50.0 µM 87.8% | [2]; [8] 99% | [2]; at 50.0 µM 90.8% | [3]; at 50.0 µM 89% | [4]; [8] 81% | [4]; at 50.0 µM 74.7% | [5]; [8] 98% | [5]; at 50.0 µM 89.2% | [6]; [8] 98% | [6]; at 50.0 µM 87.6%
inactive: [1]; [7] -1% | [2]; [7] 27% | [3]; [7] 5% | [3]; [8] 57% | [4]; [7] 19% | [5]; [7] 25% | [6]; [7] 19%

CC(c1ccc(OCc2ccccc2)cc1)c1cc2c(cc1OCCO)OCO2 (stereo not given)
active: [2]; at 50.0 µM 76.2%
inactive: [1]; [7] 3% | [1]; [8] 46% | [1]; at 50.0 µM 61.2% | [2]; [7] -1% | [2]; [8] 41% | [3]; [7] 9% | [3]; [8] 57% | [3]; at 50.0 µM 31.9% | [4]; [7] -1% | [4]; [8] 47% | [4]; at 50.0 µM 43.5% | [5]; [7] 6% | [5]; [8] 58% | [5]; at 50.0 µM 49.7% | [6]; [7] 4% | [6]; [8] 62% | [6]; at 50.0 µM 43.2%

NCC(CS)C(=O)NC(CS)C(=O)NC(CS)C(=O)NCCNc1ccc(NCCNC(=O)C(CS)NC(=O)C(CS)NC(=O)C(CN)CS)c2c1C(=O)c1c(O)ccc(O)c1C2=O (stereo not given)
active: [1]; [7] 80% | [1]; [8] 78% | [2]; [8] 85% | [2]; at 50.0 µM 70.8% | [3]; [8] 82% | [3]; at 50.0 µM 72% | [4]; [8] 84% | [6]; [8] 75%
inactive: [1]; at 50.0 µM 61.1% | [2]; [7] 34% | [3]; [7] 36% | [4]; [7] 23% | [4]; at 50.0 µM 65.7% | [5]; [7] 36% | [5]; [8] 58% | [5]; at 50.0 µM 65% | [6]; [7] 40% | [6]; at 50.0 µM 53.9%
